Assay results taken from PubChem BioAssay AID1347416 (National Center for Advancing Translational Sciences (NCATS), 2020).
Screen size: about 4,100 compounds; about 1,600 (39%) were called active. About 25% were inconclusive and are not listed. Calls come from the whole dose curve; as a rule, active = well fitted inhibition curve with a large enough effect; inconclusive = small, poorly fitted or top-dose-only effect; inactive = no such curve, though single readings can be large or run the other way. The list shows a part of the results.

experiment: qHTS Validation assay for Inhibitors of Plasmodium falciparum Dd2 growth in vitro; note: nearly all actives have a fitted effect of over 70% in size; settings: P. falciparum Dd2 in RBCs, SYBR Green growth, 72 h; series mostly up to 28.7 µM
Outline: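 P. falciparum Dd2-infected red blood cells (2.5% hematocrit, 0.3% parasitemia) grown 72 h at 37 °C under 5% O2 with compounds in a titration, 29 uM to 0.5 nM final. Growth read as SYBR Green-1 fluorescence after ~16 h lysis; artesunate 300 nM as positive control.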
Potency is the fitted concentration of half-maximal effect.

Structure (SMILES) | Potency
COc1ccc2c(c1OC)C(=O)OC2CC(=O)c1ccc(O)cc1 (stereo unspecified) | inactive
CCc1ccc(N2CC(c3noc(-c4nccc5ccccc45)n3)CC2=O)cc1 (stereo unspecified) | inactive
CCN(CC)C(=O)c1ccc(-c2nnc3ccc(NC(=O)C4CC4)cn23)cc1 | 2.99 µM (active)
Cc1ccc2c(c1)c1c3n2CCCN(Cc2ccccc2)C3CCC1 (stereo unspecified) | 4.22 µM (active)
CCC(=O)O[C@]1(C(=O)CCl)[C@@H](C)C[C@H]2[C@@H]3C[C@H](F)C4=CC(=O)C=C[C@]4(C)[C@@]3(F)[C@@H](O)C[C@@]21C | 10.6 µM (active)
CCOC(=O)c1nnn(-c2nonc2-n2cccc2)c1CN1CCCCC1 | 7.5 µM (active)
N#Cc1ccc(CN2C[C@@H]3C(=O)N(CCN4CCc5ccccc5C4)C(=O)[C@@H]3C2)cc1 | inactive
CCN(CC)CCCNC(=O)c1nn(-c2ccc(OC)c(Cl)c2)c(=O)c2c1c1ccccc1n2C | 10.6 µM (active)
CCOC(=O)c1c(C)oc2nc(C)nc(Nc3ccc(C)c(Cl)c3)c12 | inactive
Cc1ccc(C)c(CN2C(=O)c3ccccc3S(=O)(=O)c3ccc(C(=O)NCCc4ccc(Cl)cc4)cc32)c1 | 7.5 µM (active)
COCC(=O)N1CCC2(CC1)CCN(Cc1cccs1)c1ccccc1O2 | inactive
CCc1c(C)c(C#N)c2nc3ccccc3n2c1NCC1CCCO1 (stereo unspecified) | 2.99 µM (active)
O=c1[nH]c(C2CCN(S(=O)(=O)/C=C/c3ccccc3)CC2)nc2c1nnn2Cc1ccc(F)cc1 | 13.3 µM (active)
Cc1ccc(-c2cn3cccnc3n2)cc1NC(=O)Cc1ccccc1 | inactive
COc1ccc(C(=O)N2CCc3nn(Cc4ccccc4)c(=O)n3CC2)cc1F | inactive
O=C(c1ccc2nc[nH]c2c1)N1CCCC2(C1)Nc1cccnc1NC2=NC1CCCC1 (stereo unspecified) | inactive
O=C(CN1CCC(n2nnc3cc(F)ccc32)CC1)Nc1ccccc1N1CCOCC1 | 5.31 µM (active)
CCOC(=O)c1cccc(NC(=O)CSc2cc(=O)n(C)c3ccccc23)c1 | inactive
COc1ccc(CNC[C@H]2O[C@H](Cc3cc(-c4ccccc4)on3)CC[C@@H]2O)cc1 | 3.85 µM (active)
O=C(Nc1ccsc1C(=O)NC1CCCCC1)c1ccc(F)cc1 | 6.68 µM (active)
COCc1nncn1C1CCN(C(=O)c2ccc(C)c(C)c2)CC1 | inactive
Cc1ccsc1C(=O)N1CC(Oc2ccc(-c3nc(-c4ccccc4)no3)cc2)C1 | inactive
COc1ccc(-c2nnc([C@H]3CCN(c4ncccn4)C3)o2)cc1 | inactive
CC1=C(C(=O)Nc2ccccc2)C(c2cc(Br)ccc2F)n2ncc(C(=O)Nc3ccccc3)c2N1 (stereo unspecified) | 1.68 µM (active)
OC(CNCC(c1ccco1)N1CCCCC1)c1ccccc1 (stereo unspecified) | 5.96 µM (active)
O=C1NC2(CN(Cc3ccc(F)cc3)C2)Oc2ccccc21 | inactive

Structure (SMILES) | Potency
CCc1ccccc1NC(=O)c1cn(C)c(=O)c2ccccc12 | inactive
COc1ccc(CNCC(O)(c2ccc(Cl)cc2)c2ccc(Cl)cc2)cc1 | 1.5 µM (active)
CCCCCCCn1c(NC(=O)CC)nc2ccccc21 | 16.8 µM (active)
Cc1cc(OCCn2cc(C(=O)c3ccco3)c3ccccc32)ccc1Cl | 5.31 µM (active)
CN(C)CCCNc1cc(N2CCN(C3CCCCC3)CC2)c2noc3c2c1C(=O)c1ccccc1-3 | 1.33 µM (active)
CCOc1ccccc1Nc1nc2ccccc2nc1NS(=O)(=O)c1ccc(Cl)cc1 | inactive
CCOC(=O)C1CCN(C(=O)c2cc(C(C)(C)C)nn2Cc2ccccc2)CC1 | 4.73 µM (active)
N/C(=N\OC(=O)c1cccc(F)c1)c1ccccn1 | inactive
COC1CN(c2ccc(C)cc2)C12CCN(C(=O)CCc1nc3ccccc3s1)CC2 (stereo unspecified) | 10.6 µM (active)
COc1ccc2[nH]c(C)c(CCN(Cc3cccs3)C(=S)Nc3ccc(F)cc3)c2c1 | 4.22 µM (active)
Cc1cc(N2CCN(C)CC2)nc2ccc(NC(=O)Nc3cccc(Cl)c3)cc12 | 4.22 µM (active)
Cc1ccc(-c2nc3n(n2)C(c2ccccc2Cl)C=C(c2ccc(Cl)cc2)N3)cc1 (stereo unspecified) | 9.44 µM (active)
O=C(Nc1ccncc1)c1ccc(Cl)c(Cl)c1 | inactive
CCOC(=O)c1sc2nc3c(SCCC#N)cc(C(=O)c4cc(F)ccc4O)cn3c(=O)c2c1C | 1.68 µM (active)
O=C1NCN(c2ccccc2)C12CCN(CCCC(c1ccc(F)cc1)c1ccc(F)cc1)CC2 | 5.31 µM (active)
Cc1cc(C)c(CNC(=O)c2cc(-c3ccnn3C)cc3c2OCCN3C(C)C)c(=O)[nH]1 | 15.3 µM (active)
OCc1cccc(-c2ccc3ncc(Nc4ccc(OCCN5CCCC5)cc4)n3n2)c1 | 3.44 µM (active)
CC(Sc1nc2cc([N+](=O)[O-])ccc2n1-c1cccc(C(F)(F)F)c1)C(=O)NC(N)=O (stereo unspecified) | inactive
O=C1CC2(CCN([S+](=O)([O-])c3cccc(C(F)(F)F)c3)CC2)Oc2ccccc2N1c1ccccc1 | 6.68 µM (active)
CC(=O)Nc1cccc(-c2cc(C(=O)NCc3c(C)cc(C)[nH]c3=O)c3c(c2)N(C(C)C)CCO3)c1 | 9.44 µM (active)
COC(=O)c1ccccc1NC(=O)Cn1c(=O)n(CCCC(=O)NCc2ccccc2Cl)c(=O)c2ccccc21 | inactive
COc1ccc(NC(=O)c2ccc(Cl)c(S(=O)(=O)N3CCc4ccccc4C3)c2)cn1 | 7.5 µM (active)
COc1ccc(C(=O)N2CCN(c3nnc4cccc(C)n34)CC2)cc1F | inactive
COc1ccc(OC)c(CCNC(=O)c2nc(-c3ccc(Cl)cc3)n3c2CCCCC3)c1 | inactive
CN(C)c1cc[n+](CC(=O)c2ccc(Br)cc2)cc1 | 7.5 µM (active)
CCN1CCN(c2cc(C)c3cc(NC(=O)c4ccc(Br)o4)ccc3n2)CC1 | 6.68 µM (active)

Structure (SMILES) | Potency
O=C(N[C@H]1CO[C@H]2[C@@H]1OC[C@@H]2n1cc(-c2ccccc2)nn1)c1ccc(C(F)(F)F)cc1 | inactive
COc1ccccc1CN(C)C1CCCc2ccccc21 (stereo unspecified) | inactive
CCCn1c2c(c(=N)c3c1CCC3)CCCC2 | 10.6 µM (active)
Cc1ccccc1-n1c(=O)/c(=C\c2ccco2)s/c1=C(/C#N)C(=O)Nc1ccccc1 | 5.31 µM (active)
COc1ccc(CNC(=O)CCCn2c(=O)c3cccn3c3ccc(F)cc32)cc1OC | inactive
CCc1noc(-c2cccn3c(CNC(=O)Cc4ccc(Cl)cc4)nnc23)n1 | inactive
COc1ccc(CC(=O)NCc2cc(C)cc3c(C)c(C)[nH]c23)c(OC)c1 | 8.41 µM (active)
COc1ccc(C2c3[nH]c4ccccc4c3C[C@H]3C(=O)N(C4CCN(Cc5ccccc5)CC4)CC(=O)N23)cc1OC (stereo partly specified) | 2.99 µM (active)
CCCNc1c(NC(=O)COc2ccc(Cl)cc2)c(=O)oc2ccccc12 | inactive
CN(C)[C@H]1CCCCN(C(=O)CCc2ccc(-c3ccc(Cl)cc3)[nH]2)C1 | inactive
Cc1nnc(-c2cc(Nc3cccc(N(C)C)c3)ccn2)n1Cc1ccccc1 | inactive
O=C(CCc1cc2ccccc2[nH]c1=O)N1CCCCC1 | inactive
O=C(Nc1ncccc1O)c1ccc(NS(=O)(=O)c2ccc3[nH]c(=O)[nH]c3c2)cc1 | 0.422 µM (active)
C=CCOC(=O)C(C#N)c1nc2ccccc2nc1N1CCC(C(=O)OCC)CC1 (stereo unspecified) | 2.37 µM (active)
CN(C)c1ncnc2sc3c(c12)CCN(Cc1ccc2cc[nH]c2c1)C3 | inactive
CCOC(=O)c1c[nH]c2cc(OCC(C)C)c(OCC(C)C)cc2c1=O | 0.944 µM (active)
CC(C)n1nc(OC(C)(C)C(=O)NCC2CCOCC2)c2cc(CN3CCOCC3)ccc21 | inactive
CCOC(=O)c1c(N)sc2c1CCN(Cc1ccccc1)C2 | 5.31 µM (active)
Cc1nc2c(c(-c3ccc(Cl)cc3)n1)CCN(C(=O)c1ccc(C(F)(F)F)cc1)CC2 | inactive
COc1ccccc1C(=O)NCc1nnc2c(-c3nc(C4CC4)no3)cccn12 | inactive
COc1cccc(NC(=O)CCSc2nc(-c3ccco3)cc(C(F)(F)F)n2)c1 | inactive
O=C(Cn1ccn2nc(-c3ccc(F)cc3)c(CO)c2c1=O)Nc1ccc(Cl)cc1F | inactive
O=C(Cn1ccn2nc3c(c2c1=O)CCCCC3)NCc1ccccc1Cl | inactive
COc1ccc(-n2ccnc2SCC(=O)NO)cc1 | inactive
COC(=O)CC1Oc2ccc(Cl)cc2-n2cc(-c3ccc(F)cc3)nc21 (stereo unspecified) | 4.22 µM (active)
COc1cc(Cc2cnc(N)nc2N)cc(OC)c1OC | inactive

Structure (SMILES) | Potency
CCCc1cc(=O)oc2cc(C)cc(OCC(=O)NC3CC3)c12 | 4.73 µM (active)
COc1cnc(-c2ccccn2)nc1N(C)c1ccccc1 | 5.96 µM (active)
COc1ccccc1-c1ccc(CN2CCCC(c3nc4ccc(F)cc4c(=O)[nH]3)C2)cc1 (stereo unspecified) | 8.41 µM (active)
COC(=O)c1ccc(CN2C(=O)[C@@H]3C[C@@H](O)CN3C3(CN(Cc4ccc(F)cc4)C3)C2=O)cc1 | inactive
Cc1ccc(C)c(-c2cc3c(=O)n(CCNC(=O)c4ccncc4)ccn3n2)c1 | inactive
CCCN1CCC2(CCN(C(=O)c3cccc(Cl)c3)CC2)Oc2ccccc21 | inactive
CSc1nnc(-c2cc3ccccc3cc2O)n1C | 7.5 µM (active)
CC(C)[N+](C)(C)CC(O)COc1cccc2ccccc12 (stereo unspecified) | inactive
COCCN(CC1CCCO1)c1nc(CCN)nc2ccccc12 (stereo unspecified) | inactive
O=C(Nc1ccccc1N1CCCC1)c1cc2ccccc2o1 | inactive
Fc1ccccc1Cn1nnc2c(-n3ccnc3)ncnc21 | inactive
CCOC(=O)C1(Cc2ccccc2Cl)CCNCC1 | 2.66 µM (active)
c1ccc(CCNc2nc(-c3ccccn3)cs2)cc1 | 7.5 µM (active)
NC1CCCCN(C(=O)CCc2n[nH]c3c2CCCC3)C1 (stereo unspecified) | inactive
Cc1cc(Oc2c(C(F)(F)F)oc3c(CN4CCC(C)CC4)c(O)ccc3c2=O)cc(C)c1Cl | 0.75 µM (active)
CC(=O)Nc1cccc(-c2ncc3c(n2)OCCN(Cc2ccccc2)C3=O)c1 | inactive
CCn1cnc2c(Nc3cc(F)cc(F)c3)nc(C#N)nc21 | 2.37 µM (active)
COc1ccc2nc(N(Cc3cccnc3)C(=O)CCc3ccccc3)sc2c1 | 6.68 µM (active)
COc1ccc(NC(=O)CN(C)C(=O)c2oc3c(ccc4ccccc43)c2C)cc1 | 0.531 µM (active)
O=C(Nc1c(C(=O)N2CCN(c3ccc(F)cc3)CC2)oc2ccccc12)c1ccco1 | inactive
C=C(C)COc1ccc(-c2ncnc(C(F)(F)F)c2-c2ccccc2)c(O)c1 | 2.37 µM (active)
O=C(c1cccc(Cl)c1)N1CCC(c2nn(Cc3ccccc3)c(=O)[nH]2)CC1 | inactive
CCOc1ccc(-c2cc3c(=O)n(CCNC(=O)c4cccc(C#N)c4)ccn3n2)cc1 | inactive
